# From paper PMC11062922 (Nature Chemical Biology, 2023)
# Read-outs that look alike come from different tables or passages of the source.
# Legend:
# STK10 = conditions: read-out: apparent Kd, n = 1
# TBK1 = conditions: read-out: apparent Kd, n = 1
substance,measurement,setting,value
Lestaurtinib,potency estimated from few doses,"STK10; compound concentrations:100 nM and 1000 nM (sheet 'Lestaurtinib' of Supplementary Table 1),run:Lestaurtinib_02482_R3,Plate:MR011",0.136 µM
same,potency estimated from few doses,"STK10; compound concentrations:100 nM and 1000 nM (sheet 'Lestaurtinib' of Supplementary Table 1),run:Lestaurtinib_02487_R3,Plate:MR012",0.163 µM
same,potency estimated from few doses,"STK10; compound concentrations:100 nM and 1000 nM (sheet 'Lestaurtinib' of Supplementary Table 1),run:Lestaurtinib_02566_R2,Plate:MR014",0.144 µM
same,potency estimated from few doses,"STK10; compound concentrations:100 nM and 1000 nM (sheet 'Lestaurtinib' of Supplementary Table 1),run:Lestaurtinib_02566_R3,Plate:MR014",0.135 µM
same,potency estimated from few doses,"STK10; compound concentrations:100 nM and 1000 nM (sheet 'Lestaurtinib' of Supplementary Table 1),run:Lestaurtinib_02572_R3,Plate:MR015",0.157 µM
same,potency estimated from few doses,"STK10; compound concentrations:100 nM and 1000 nM (sheet 'Lestaurtinib' of Supplementary Table 1),run:Lestaurtinib_02577_R3,Plate:MR016",0.181 µM
same,potency estimated from few doses,"STK10; compound concentrations:100 nM and 1000 nM (sheet 'Lestaurtinib' of Supplementary Table 1),run:Lestaurtinib_02584_R3,Plate:MR017",0.179 µM
same,potency estimated from few doses,"STK10; compound concentrations:100 nM and 1000 nM (sheet 'Lestaurtinib' of Supplementary Table 1),run:Lestaurtinib_02601_R1,Plate:MR018",0.137 µM
same,potency estimated from few doses,"STK10; compound concentrations:100 nM and 1000 nM (sheet 'Lestaurtinib' of Supplementary Table 1),run:Lestaurtinib_02601_R2,Plate:MR018",0.167 µM
same,potency estimated from few doses,"STK10; compound concentrations:100 nM and 1000 nM (sheet 'Lestaurtinib' of Supplementary Table 1),run:Lestaurtinib_02606_R1,Plate:MR019",0.135 µM
same,potency estimated from few doses,"STK10; compound concentrations:100 nM and 1000 nM (sheet 'Lestaurtinib' of Supplementary Table 1),run:Lestaurtinib_02606_R3,Plate:MR019",0.144 µM
same,potency estimated from few doses,"STK10; compound concentrations:100 nM and 1000 nM (sheet 'Lestaurtinib' of Supplementary Table 1),run:Lestaurtinib_02624_R2,Plate:MR020",0.137 µM
same,potency estimated from few doses,"STK10; compound concentrations:100 nM and 1000 nM (sheet 'Lestaurtinib' of Supplementary Table 1),run:Lestaurtinib_02624_R3,Plate:MR020",0.115 µM
same,potency estimated from few doses,"STK10; compound concentrations:100 nM and 1000 nM (sheet 'Lestaurtinib' of Supplementary Table 1),run:Lestaurtinib_02724_R2,Plate:MR021",0.121 µM
same,potency estimated from few doses,"STK10; compound concentrations:100 nM and 1000 nM (sheet 'Lestaurtinib' of Supplementary Table 1),run:Lestaurtinib_02741_R2,Plate:MR023",0.134 µM
same,potency estimated from few doses,"STK10; compound concentrations:100 nM and 1000 nM (sheet 'Lestaurtinib' of Supplementary Table 1),run:Lestaurtinib_02741_R3,Plate:MR023",0.14 µM
same,potency estimated from few doses,"STK10; compound concentrations:100 nM and 1000 nM (sheet 'Lestaurtinib' of Supplementary Table 1),run:Lestaurtinib_02748_R1,Plate:MR024",0.157 µM
same,potency estimated from few doses,"STK10; compound concentrations:100 nM and 1000 nM (sheet 'Lestaurtinib' of Supplementary Table 1),run:Lestaurtinib_02748_R2,Plate:MR024",0.153 µM
same,potency estimated from few doses,"STK10; compound concentrations:100 nM and 1000 nM (sheet 'Lestaurtinib' of Supplementary Table 1),run:Lestaurtinib_02748_R3,Plate:MR024",0.115 µM
same,potency estimated from few doses,"STK10; compound concentrations:100 nM and 1000 nM (sheet 'Lestaurtinib' of Supplementary Table 1),run:Lestaurtinib_02752_R1,Plate:MR025",0.124 µM
same,potency estimated from few doses,"STK10; compound concentrations:100 nM and 1000 nM (sheet 'Lestaurtinib' of Supplementary Table 1),run:Lestaurtinib_02752_R2,Plate:MR025",0.141 µM
same,potency estimated from few doses,"STK10; compound concentrations:100 nM and 1000 nM (sheet 'Lestaurtinib' of Supplementary Table 1),run:Lestaurtinib_02765_R1,Plate:MR026",0.097 µM
same,potency estimated from few doses,"STK10; compound concentrations:100 nM and 1000 nM (sheet 'Lestaurtinib' of Supplementary Table 1),run:Lestaurtinib_02765_R2,Plate:MR026",0.132 µM
same,potency estimated from few doses,"STK10; compound concentrations:100 nM and 1000 nM (sheet 'Lestaurtinib' of Supplementary Table 1),run:Lestaurtinib_02766_R2,Plate:MR027",0.0931 µM
same,potency estimated from few doses,"STK10; compound concentrations:100 nM and 1000 nM (sheet 'Lestaurtinib' of Supplementary Table 1),run:Lestaurtinib_02766_R3,Plate:MR027",0.137 µM
same,potency estimated from few doses,"STK10; compound concentrations:100 nM and 1000 nM (sheet 'Lestaurtinib' of Supplementary Table 1),run:Lestaurtinib_02768_R1,Plate:MR028",0.115 µM
same,potency estimated from few doses,"STK10; compound concentrations:100 nM and 1000 nM (sheet 'Lestaurtinib' of Supplementary Table 1),run:Lestaurtinib_02768_R3,Plate:MR028",0.133 µM
same,potency estimated from few doses,"STK10; compound concentrations:100 nM and 1000 nM (sheet 'Lestaurtinib' of Supplementary Table 1),run:Lestaurtinib_02795_R1,Plate:MR022",0.134 µM
same,potency estimated from few doses,"STK10; compound concentrations:100 nM and 1000 nM (sheet 'Lestaurtinib' of Supplementary Table 1),run:Lestaurtinib_02795_R2,Plate:MR022",0.13 µM
same,potency estimated from few doses,"STK10; compound concentrations:100 nM and 1000 nM (sheet 'Lestaurtinib' of Supplementary Table 1),run:Lestaurtinib_02802_R1,Plate:MR029",0.113 µM
same,potency estimated from few doses,"STK10; compound concentrations:100 nM and 1000 nM (sheet 'Lestaurtinib' of Supplementary Table 1),run:Lestaurtinib_02896_R2,Plate:MR030",0.142 µM
same,potency estimated from few doses,"STK10; compound concentrations:100 nM and 1000 nM (sheet 'Lestaurtinib' of Supplementary Table 1),run:Lestaurtinib_03252_R2,Plate:MR032",0.0745 µM
same,potency estimated from few doses,"STK10; compound concentrations:100 nM and 1000 nM (sheet 'Lestaurtinib' of Supplementary Table 1),run:Lestaurtinib_03260_R1,Plate:MR033",0.228 µM
same,potency estimated from few doses,"STK10; compound concentrations:100 nM and 1000 nM (sheet 'Lestaurtinib' of Supplementary Table 1),run:Lestaurtinib_03260_R2,Plate:MR033",0.211 µM
same,potency estimated from few doses,"TBK1; compound concentrations:100 nM and 1000 nM (sheet 'Lestaurtinib' of Supplementary Table 1),run:Lestaurtinib_02339_R2,Plate:MR001",0.822 µM
same,potency estimated from few doses,"TBK1; compound concentrations:100 nM and 1000 nM (sheet 'Lestaurtinib' of Supplementary Table 1),run:Lestaurtinib_02364_R3,Plate:MR002",1.61 µM
same,potency estimated from few doses,"TBK1; compound concentrations:100 nM and 1000 nM (sheet 'Lestaurtinib' of Supplementary Table 1),run:Lestaurtinib_02381_R1,Plate:MR004",1.35 µM
same,potency estimated from few doses,"TBK1; compound concentrations:100 nM and 1000 nM (sheet 'Lestaurtinib' of Supplementary Table 1),run:Lestaurtinib_02381_R2,Plate:MR004",1.6 µM
same,potency estimated from few doses,"TBK1; compound concentrations:100 nM and 1000 nM (sheet 'Lestaurtinib' of Supplementary Table 1),run:Lestaurtinib_02407_R3,Plate:MR005",1.33 µM
same,potency estimated from few doses,"TBK1; compound concentrations:100 nM and 1000 nM (sheet 'Lestaurtinib' of Supplementary Table 1),run:Lestaurtinib_02422_R1,Plate:MR006",0.703 µM
same,potency estimated from few doses,"TBK1; compound concentrations:100 nM and 1000 nM (sheet 'Lestaurtinib' of Supplementary Table 1),run:Lestaurtinib_02438_R2,Plate:MR008",1.32 µM
same,potency estimated from few doses,"TBK1; compound concentrations:100 nM and 1000 nM (sheet 'Lestaurtinib' of Supplementary Table 1),run:Lestaurtinib_02443_R1,Plate:MR009",1.62 µM
same,potency estimated from few doses,"TBK1; compound concentrations:100 nM and 1000 nM (sheet 'Lestaurtinib' of Supplementary Table 1),run:Lestaurtinib_02443_R3,Plate:MR009",0.884 µM
